Results reported in PubChem BioAssay (NCI).
About 83,000 compounds went through this panel and 20% of them were active in at least one assay; those are over-represented in the sample as a whole.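 Note: values are percent growth. 100 is the growth of untreated cells, values between 100 and 0 indicate rising inhibition; between -100 and 0 indicates cell death.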 Unmarked numbers belong to inactive results. Active and inactive are the calls of the source. Rule for the calls: active = growth percent below 10; inactive = the rest.

Experiments:
Assay in all cases: NCI-60 one-dose screen, 48 h (100 = growth as untreated, 0 = no growth, -100 = all killed)
Conditions in all cases: 10 µM unless noted
EKVX NSCLC = test system: EKVX NSCLC
SN12C renal = test system: SN12C renal
UO-31 renal = test system: UO-31 renal
TK-10 renal = test system: TK-10 renal
ACHN renal = test system: ACHN renal
CAKI-1 renal = test system: CAKI-1 renal
A498 renal = test system: A498 renal
CCRF-CEM leukemia = test system: CCRF-CEM leukemia
MOLT-4 leukemia = test system: MOLT-4 leukemia
SR leukemia = test system: SR leukemia

Structure (SMILES)	growth (EKVX NSCLC)	growth (SN12C renal)	growth (UO-31 renal)	growth (TK-10 renal)	growth (ACHN renal)	growth (CAKI-1 renal)	growth (A498 renal)	growth (CCRF-CEM leukemia)	growth (MOLT-4 leukemia)	growth (SR leukemia)
ClC1C2CC(c3ccccc32)C1Cl (stereo not given)	123%	102%	108%	108%	104%	118%	92.4%	96.8%	101%	106%
COc1ccccc1[C@H]1c2[nH]c3ccccc3c2C[C@H]2C(=O)N(CCCCCCC(=O)NO)CC(=O)N12	74.7%	56.9%	44.7%	48.2%	35.1%	55.5%	31.9%	5.22% (active)	11%	19.3%
CSc1ccc2c(c1)N(CCC1CCCCN1C)c1ccccc1S2 (stereo not given)	67.5%	48%	28.2%	66.4%	25.8%	32.9%	84%	35.3%	40.5%	14.2%
ClC1=C(Cl)C(Cl)=C(Cl)C1=C/C=C/c1ccccc1	-6.52% (active)	-46% (active)	-50.9% (active)	-5.53% (active)	-74% (active)	-4.48% (active)	-87.4% (active)	-21.4% (active)	-23.5% (active)	-43.2% (active)
OCc1nnn(-c2ccccc2)c1CO	121%	102%	89.4%	121%	107%	111%	101%	102%	106%	104%
Fc1ccc(-c2nnc(/C=C/c3cn(-c4ccccc4)nc3-c3ccccc3)o2)cc1	103%	84.1%	84.1%	107%	90.9%	84.3%	111%	97.1%	99.3%	65.7%
Nc1cc(Cl)c(S(N)(=O)=O)cc1S(N)(=O)=O	111%	109%	102%	97.5%	101%	107%	116%	95.7%	158%	123%
Fc1ccc(-c2nnc(-c3c(-c4ccc(F)cc4)nc4ncccn34)o2)cc1	108%	104%	77.8%	111%	97.8%	100%	69.8%	96.7%	83.4%	90.8%
Nc1ccccc1-c1ccc([N+](=O)[O-])cc1	74.6%	60.3%	43.3%	72.7%	46.1%	30.3%	75.9%	24.6%	30.5%	34.8%
C[C@]12C[C@H](O)[C@H]3[C@@H](CCC4=CC(=O)CC[C@@]43C)[C@@H]1CC[C@@H]2C(=O)CO	80.7%	79.9%	89.6%	108%	95.8%	101%	43.5%	78.1%	116%	111%
COc1ccc(Cn2cc3c(c2-c2ccccc2)CCc2cncnc2-3)cc1	48.4%	62.7%	55.2%	109%	76.8%	36.2%	45.8%	42.6%	80%	57.7%
O=C(Oc1ccc[nH]c1=O)c1cccc(Cl)c1	104%	108%	96.2%	107%	96%	101%	127%	123%	115%	99.2%
O=C1/C(=C/c2ccc3cccc(Cl)c3n2)SC(=S)N1CCc1ccc(O)cc1	83.7%	87.1%	39.8%	129%	82.6%	51%	58.6%	6.53% (active)	48.9%	79%
COc1ccc2nc(NC(=O)c3cc(-c4ccc(F)cc4)n4nc(-c5ccccc5)cc4n3)sc2c1	79.5%	88.6%	73.6%	134%	67.5%	77.5%	83.4%	64.1%	96.1%	77.5%
O=c1ccn(C2OC(CO)C(O)C2F)c(=O)[nH]1 (stereo not given)	102%	102%	101%	124%	107%	107%	110%	119%	168%	111%
COC(=O)CC1=C(C)/C(=C/c2[nH]c(-c3ccc[nH]3)cc2OC)N=C1C	27.9%	21.4%	-68.9% (active)	6.46% (active)	-13.4% (active)	8.04% (active)	-5.38% (active)	-13.5% (active)	-49% (active)	-47.8% (active)
CCOC(=O)C(C(C)=O)c1nc2sc3cc(Cl)ccc3n2c(=N)c1C#N (stereo not given)	73.6%	85.9%	76.1%	157%	109%	91.6%	101%	163%	44.9%	60.3%
Cc1cc(NC(=O)c2ccc(N)cc2)ccc1N=Nc1ccc2c(O)c(N=Nc3ccc(Cl)c(S(=O)(=O)O)c3)c(S(=O)(=O)O)cc2c1	106%	102%	79.5%	73%	71.5%	87.1%	88.9%	55.7%	99.3%	66.5%
Cc1nnc(Nc2ccc(NC(=O)Nc3ccc(Cl)cc3)cc2)c2ccccc12	44.2%	60.1%	51.2%	51.7%	58.8%	33.9%	35.4%	11%	9.76% (active)	-3.51% (active)
COc1ccc2c(c1)/C(=C\c1c[nH]c3ccc(F)cc13)C(=O)N2	64.8%	82.2%	57.8%	96.2%	52.7%	56.7%	68.9%	78.9%	50.6%	46.4%
COc1cc(Oc2cc(-c3cccnc3)ccc2NC(=O)Nc2ccc(F)cc2F)cc(OC)c1OC	90.4%	102%	76.8%	116%	121%	94.3%	89.9%	97.3%	84.9%	97.4%
N#CCCCCCn1c2ccccc2c2c3c(c4c5ccccc5[nH]c4c21)C(=O)N(O)C3=O	46%	6.13% (active)	-44.9% (active)	22%	-81.6% (active)	-59.9% (active)	-76.3% (active)	-1.67% (active)	-21.3% (active)	-9.51% (active)
CCOc1cc(-c2ccc[nH]2)[nH]c1/C=C1\N=C(C)C(C(=O)OC)=C1C	-50.3% (active)	-75.8% (active)	-79.9% (active)	-85.8% (active)	-76.8% (active)	-49.2% (active)	-74% (active)	-37.8% (active)	-53.8% (active)	-45.5% (active)
O=c1cc(-c2cccnc2)oc2c1ccc1ccccc12	86.3%	80.3%	60.5%	114%	69.6%	72.9%	61.6%	88.1%	103%	39.3%
Nc1ccc2c3c(cccc13)-c1ccccc1-2	87.4%	55.8%	32.3%	116%	95.2%	69.4%	85.9%	25.1%	32.4%	93.1%
O=[N+]([O-])c1ccc(N/N=C\c2ccccc2[N+](=O)[O-])nc1	101%	103%	97.8%	116%	102%	83%	83.4%	97.8%	93.5%	92.4%
CSc1nc2c(c(=O)n1C)C(c1ccccc1)C1=C(N2)/C(=C/c2ccccc2)CCC1 (stereo not given)	39.1%	55.4%	34.9%	51%	57.3%	20.7%	81.4%	20.6%	27.5%	-14.2% (active)
CC(=O)c1ccc2c3c(n(C)c2c1)CCCC3	88.3%	97.2%	112%	85.4%	105%	102%	-76.1% (active)	86.6%	76.5%	92.1%
